Our source for the growth values is PubChem BioAssay (NCI).

About 83,000 compounds went through this panel and 20% of them were active in at least one assay; those are over-represented in the sample as a whole.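 96-well plates, one dose, 48 hours. Percent growth reported; active if below 10.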 Active and inactive are the calls of the source.

One assay concerns OVCAR-8 ovarian. Nature of the assay: NCI-60 one-dose screen, 48 h (100 = growth as untreated, 0 = no growth, -100 = all killed). Particulars: 10 µM unless noted.
As for `COc1cc(C)cc2oc3oc(=O)c(C(=O)c4cc5cc(Br)ccc5o4)cc3c(=O)c12`, the growth is 104% (inactive).

Take `COc1ccc(OC)c([N+](=O)[O-])c1C(=O)CNC(C)=O`: the growth is 99.5% (inactive).

`COc1cc(C(=O)/C=C/c2c(-c3ccc(F)cc3)nc3sccn23)cc(OC)c1OC`: the growth was 34.8% (inactive).

Regarding `CC(C)c1ccc(C(=O)Nc2nc3ccc(O)cc3s2)cc1`, the growth was 40.6% (inactive).

In the case of `C=C(C)C1CCC2(C(=O)O)CCC3(C)C(CCC4C5(C)CCC(OC(=O)NCc6ccccc6)C(C)(C)C5CCC43C)C12` (configuration not stated), the growth was 45.5% (inactive).

As for `CCOC(=O)c1ccc2nc(-c3c(C)nn(-c4ccccc4)c3N3CCOCC3)[nH]c2c1`, the growth was 93.4% (inactive).

For `Nc1nc(SCc2cccc([N+](=O)[O-])c2)c2[nH]cnc2n1`, the growth is 96.5% (inactive).

Regarding `COc1ccc2nc3c(cc2c1)C(=O)CC(c1ccccc1)C3` (configuration not stated), the growth is 39% (inactive).

Consider `CCCC[C@@H](C=O)NC(=O)[C@H](CC(C)C)NC(=O)[C@H](CC(C)C)NC(=O)OCc1ccccc1`, for which the growth is 18.8% (inactive).

Consider `O=C(N/N=C/c1ccc([N+](=O)[O-])cc1)c1ccc(Br)o1`, for which the growth was 71.8% (inactive).

With `NC1=NC(=O)NC1(c1ccccc1)c1ccccc1`, the growth is 97.7% (inactive).

Consider `CSc1nc2sc3cc(Cl)c(Cl)cc3n2c(=N)c1C#N`, for which the growth is 91.4% (inactive).

For the compound `Cn1c(=O)c(C#N)c(-c2ccco2)n2c(S(=O)(=O)Cc3ccccc3)nnc12`, the growth is 48.9% (inactive).

In the case of `Nc1ccc2c(c1)Cc1cc(NC(=O)C(F)(F)F)ccc1-2`, the growth was 102% (inactive).

Take `NC(=O)c1c(NC(=O)COC(=O)Cc2ccccc2F)sc2c1CCC2`: the growth was 39.4% (inactive).

Take `Cc1cccc([N+](=O)[O-])c1I`: the growth was 98.2% (inactive).

As to `COc1ccc2nc3ccccc3c(NCCNCCO)c2c1`, the growth was 5.82% (active).

Take `Cc1cc(NN=C(c2ccc(O)cc2)c2ccc(O)cc2)c([N+](=O)[O-])cc1[N+](=O)[O-]`: the growth was 0.819% (active).

For `N#Cc1c(Cl)nc(SCC2CO2)nc1-c1ccccc1` (configuration not stated), the growth was 51.6% (inactive).

As for `CCCCCCCCCCCCCCNC(=O)Nc1ccc(Cl)c(Cl)c1`, the growth was 30.5% (inactive).

For the compound `O=C1NC(=O)c2cc([N+](=O)[O-])cc3cccc1c23`, the growth was 85.4% (inactive).

Take `CCN(CC)CCSC(=O)C(O)(c1ccccc1)C1CCCC1` (configuration not stated): the growth was 97.8% (inactive).

Regarding `CCC(Br)(CC)C(=O)c1ccc(OCC(=O)O)c(Cl)c1Cl`, the growth is 97.4% (inactive).

With `COc1ccc(C2CC(c3cc(OC)c(OC)c(OC)c3)=NN2C(C)=O)cc1OCC(=O)Nc1nc2ccc(C(F)(F)F)cc2s1` (configuration not stated), the growth is 62.3% (inactive).

In a further assay the test system is OVCAR-5 ovarian. Described as above. The conditions noted are these: 10 µM unless noted.
Consider `O=[N+]([O-])c1cc([N+](=O)[O-])c(NN=C(c2ccc(O)cc2)c2ccc(O)cc2)cc1Cl`, for which the growth was 78.1% (inactive).

For the compound `Cc1cc(SC#N)ncn1`, the growth was 115% (inactive).

`O=C(N/N=C/c1c(Cl)cccc1Cl)c1cccc(Nc2ccnc(C(F)(F)F)c2)c1`: the growth was 108% (inactive).

Take `O=[N+]([O-])c1cc([N+](=O)[O-])c(C(F)(F)F)cc1NN=C(c1ccc(O)cc1)c1ccc(O)cc1`: the growth was -6.51% (active).

For `N/C(=N\c1nc2ccccc2[nH]1)NC(=O)Cc1cccc2ccccc12`, the growth is 88.6% (inactive).

In the case of `CCN(CC)CCCC(C)Nc1ccnc2cc(Cl)c(SCc3ccccc3)cc12` (configuration not stated), the growth was -13.7% (active).

Regarding `O=C(Oc1ccc(Cl)cc1[N+](=O)[O-])Oc1ccc(Cl)cc1[N+](=O)[O-]`, the growth was 108% (inactive).

On to `C[C@@H](NC(=O)[C@@H](CC(=O)N1CCC(N2CCCCC2)CC1)N1C(=O)[C@@H](N2C(=O)OC[C@@H]2c2ccccc2)[C@H]1/C=C/c1cccc(Cl)c1)c1ccccc1`, for which the growth was 115% (inactive).

As for `COc1ccc2c3ccnc(C(F)(F)F)c3n(CCCCN)c2c1`, the growth was 54.8% (inactive).

Turning to `CCOC(=O)c1c[nH]c2cc(OCC3CC3)c(OCC3CC3)cc2c1=O`, the growth was 102% (inactive).

For `COc1ccc(-c2nc3ccccn3c2/C=C/C(=O)c2cc(OC)c(OC)c(OC)c2)cc1OC`, the growth is 24.5% (inactive).

In the case of `NC(=S)Cc1ccccc1`, the growth was 100% (inactive).

With `CC(C)C1=NOC(=O)C1=Cc1cn(-c2ccccc2)nc1-c1cccc([N+](=O)[O-])c1`, the growth was 106% (inactive).

`O=c1c2c3c(sc2n2cnnc2n1Cc1ccccc1)CCCC3`: the growth is 89.6% (inactive).

As for `COc1cc(C)cc2oc3oc(=O)c(C(=O)c4cc5cc(Br)ccc5o4)cc3c(=O)c12`, the growth is 98.9% (inactive).

Take `COc1ccc(OC)c([N+](=O)[O-])c1C(=O)CNC(C)=O`: the growth is 99.9% (inactive).

For the compound `COc1cc(C(=O)/C=C/c2c(-c3ccc(F)cc3)nc3sccn23)cc(OC)c1OC`, the growth was 88% (inactive).

For `CC(C)c1ccc(C(=O)Nc2nc3ccc(O)cc3s2)cc1`, the growth is 40.6% (inactive).

On to `C=C(C)C1CCC2(C(=O)O)CCC3(C)C(CCC4C5(C)CCC(OC(=O)NCc6ccccc6)C(C)(C)C5CCC43C)C12` (configuration not stated), for which the growth was 75.6% (inactive).

For the compound `CCOC(=O)c1ccc2nc(-c3c(C)nn(-c4ccccc4)c3N3CCOCC3)[nH]c2c1`, the growth is 103% (inactive).

With `Nc1nc(SCc2cccc([N+](=O)[O-])c2)c2[nH]cnc2n1`, the growth was 101% (inactive).

For the compound `COc1ccc2nc3c(cc2c1)C(=O)CC(c1ccccc1)C3` (configuration not stated), the growth was 61.2% (inactive).

`CCCC[C@@H](C=O)NC(=O)[C@H](CC(C)C)NC(=O)[C@H](CC(C)C)NC(=O)OCc1ccccc1`: the growth is -34.5% (active).

For the compound `O=C(N/N=C/c1ccc([N+](=O)[O-])cc1)c1ccc(Br)o1`, the growth is 104% (inactive).

For `NC1=NC(=O)NC1(c1ccccc1)c1ccccc1`, the growth was 83.2% (inactive).

For the compound `CSc1nc2sc3cc(Cl)c(Cl)cc3n2c(=N)c1C#N`, the growth is 123% (inactive).

Take `Cn1c(=O)c(C#N)c(-c2ccco2)n2c(S(=O)(=O)Cc3ccccc3)nnc12`: the growth was 99.3% (inactive).

As to `Nc1ccc2c(c1)Cc1cc(NC(=O)C(F)(F)F)ccc1-2`, the growth is 114% (inactive).

With `NC(=O)c1c(NC(=O)COC(=O)Cc2ccccc2F)sc2c1CCC2`, the growth was 111% (inactive).

With `Cc1cccc([N+](=O)[O-])c1I`, the growth was 98.9% (inactive).

Turning to `COc1ccc2nc3ccccc3c(NCCNCCO)c2c1`, the growth was -4.97% (active).

Regarding `Cc1cc(NN=C(c2ccc(O)cc2)c2ccc(O)cc2)c([N+](=O)[O-])cc1[N+](=O)[O-]`, the growth is 90.1% (inactive).

For `N#Cc1c(Cl)nc(SCC2CO2)nc1-c1ccccc1` (configuration not stated), the growth was 101% (inactive).

For the compound `CCCCCCCCCCCCCCNC(=O)Nc1ccc(Cl)c(Cl)c1`, the growth was 64.8% (inactive).

Consider `O=C1NC(=O)c2cc([N+](=O)[O-])cc3cccc1c23`, for which the growth was 109% (inactive).

Consider `CCN(CC)CCSC(=O)C(O)(c1ccccc1)C1CCCC1` (configuration not stated), for which the growth is 94.6% (inactive).

Consider `CCC(Br)(CC)C(=O)c1ccc(OCC(=O)O)c(Cl)c1Cl`, for which the growth was 106% (inactive).

For `COc1ccc(C2CC(c3cc(OC)c(OC)c(OC)c3)=NN2C(C)=O)cc1OCC(=O)Nc1nc2ccc(C(F)(F)F)cc2s1` (configuration not stated), the growth is 117% (inactive).
